From the supplement of paper PMC3334620
Whole data set: some 33,000 sequences, median “E-score (-0.5 to 0.5)” near -0.053, cut for the highest 2% near 0.37. Only a selection was taken, and the highest values are over-represented in it overall.

What follows are sequences tested against Hap1 (UniProt P0CE41) (assay: PBM E-score (8-mer binding enrichment) (E-score (-0.5 to 0.5)); higher = stronger / more preferred TF binding). Details: protein concentration: 200 nM; construct: GST-DNA-binding domain.
Sequence of UniProt P0CE41 (P0CE41 whole entry, the tested form may be a part): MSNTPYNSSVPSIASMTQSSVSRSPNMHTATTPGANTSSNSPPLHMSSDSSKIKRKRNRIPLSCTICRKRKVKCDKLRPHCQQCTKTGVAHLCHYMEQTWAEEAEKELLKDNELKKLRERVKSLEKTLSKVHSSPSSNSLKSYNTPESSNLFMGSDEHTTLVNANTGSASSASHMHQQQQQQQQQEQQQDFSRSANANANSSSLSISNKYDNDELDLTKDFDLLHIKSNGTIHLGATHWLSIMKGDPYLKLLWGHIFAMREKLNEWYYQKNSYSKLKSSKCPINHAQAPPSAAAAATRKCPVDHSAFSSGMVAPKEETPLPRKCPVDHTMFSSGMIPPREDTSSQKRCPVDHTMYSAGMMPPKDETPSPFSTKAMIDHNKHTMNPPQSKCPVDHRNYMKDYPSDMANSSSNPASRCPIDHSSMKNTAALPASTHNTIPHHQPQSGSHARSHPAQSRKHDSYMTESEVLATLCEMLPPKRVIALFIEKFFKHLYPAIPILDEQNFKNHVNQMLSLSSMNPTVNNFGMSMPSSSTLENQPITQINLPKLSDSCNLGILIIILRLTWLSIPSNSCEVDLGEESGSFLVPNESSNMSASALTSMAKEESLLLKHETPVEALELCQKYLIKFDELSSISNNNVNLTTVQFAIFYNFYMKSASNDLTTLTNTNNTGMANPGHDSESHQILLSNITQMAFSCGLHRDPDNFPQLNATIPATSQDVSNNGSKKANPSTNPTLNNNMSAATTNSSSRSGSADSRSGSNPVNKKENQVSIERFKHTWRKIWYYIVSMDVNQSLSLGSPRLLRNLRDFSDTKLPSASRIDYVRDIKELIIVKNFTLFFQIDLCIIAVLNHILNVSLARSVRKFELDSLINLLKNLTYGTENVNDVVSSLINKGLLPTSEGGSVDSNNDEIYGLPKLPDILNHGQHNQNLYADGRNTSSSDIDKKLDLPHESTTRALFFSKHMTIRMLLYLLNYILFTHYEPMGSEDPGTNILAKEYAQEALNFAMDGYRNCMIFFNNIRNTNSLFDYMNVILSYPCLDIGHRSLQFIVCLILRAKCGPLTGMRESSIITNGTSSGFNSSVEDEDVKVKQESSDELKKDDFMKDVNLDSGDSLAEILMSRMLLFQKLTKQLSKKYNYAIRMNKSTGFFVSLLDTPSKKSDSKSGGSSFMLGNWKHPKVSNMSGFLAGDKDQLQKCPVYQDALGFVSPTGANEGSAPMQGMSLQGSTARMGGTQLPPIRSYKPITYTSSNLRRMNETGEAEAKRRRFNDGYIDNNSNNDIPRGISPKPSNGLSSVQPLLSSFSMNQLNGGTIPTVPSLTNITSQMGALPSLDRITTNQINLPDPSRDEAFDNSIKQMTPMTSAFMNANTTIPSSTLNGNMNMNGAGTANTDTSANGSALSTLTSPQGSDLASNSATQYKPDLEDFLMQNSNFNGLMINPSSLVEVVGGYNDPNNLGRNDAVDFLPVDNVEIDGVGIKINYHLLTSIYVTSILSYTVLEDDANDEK
Protocol: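 Universal 'all 10-mer' protein binding microarrays (Agilent AMADID 015681) probed with GST-tagged S. cerevisiae TFs (full-length or DBD) made by in vitro transcription/translation (PURExpress), about 100-200 nM. Bound TF was detected with fluorescent anti-GST. Each ungapped 8-mer (which stands for itself and its reverse complement) is scored by the PBM enrichment score (E-score), a modified Wilcoxon-Mann-Whitney statistic from -0.5 to +0.5, computed with the Universal PBM Analysis Suite. Scale: above 0.35 generally sequence-specific binding.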
In the case of ACGGGTTA, the “PBM E-score” value is reported as 0.0135.
TGATAAAA was tested, and the “PBM E-score” value was -0.0276.
With CTTTCTTA the “PBM E-score” value was -0.125.
For GGGAATAC, the “PBM E-score” value was 0.181.
For AAGCTGCC, the “PBM E-score” value was 0.0235.
With CAGCTTCC the “PBM E-score” value was 0.00993.
ATCGGCCA was tested, and the “PBM E-score” value was 0.253.
With AATTTCCG the “PBM E-score” value was 0.437.
For AACGGTCG, the “PBM E-score” value was 0.23.
In the case of TATCCTGA, the “PBM E-score” value is reported as -0.0806.
In the case of AGACCGGA, the “PBM E-score” value is reported as 0.334.
With GAATCCGA the “PBM E-score” value was 0.307.
In the case of CGGCGCTC, the “PBM E-score” value is reported as 0.23.
GGGCTTTA was tested, and the “PBM E-score” value was 0.132.
With TCTCCAGA the “PBM E-score” value was -0.0567.
TATCAGCA was tested, and the “PBM E-score” value was 0.0209.
With CGGCGGTC the “PBM E-score” value was 0.244.
For TGGTACAA, the “PBM E-score” value was -0.376.
For ACGTCTGG, the “PBM E-score” value was -0.202.
For CTGCTCCA, the “PBM E-score” value was -0.239.
With CCAGACGA the “PBM E-score” value was -0.0873.
In the case of CTGCACTA, the “PBM E-score” value is reported as 0.0173.
In the case of CTCCAGCA, the “PBM E-score” value is reported as -0.241.
For CACCGAGC, the “PBM E-score” value was 0.297.
With CATGCAGC the “PBM E-score” value was -0.164.
With ACCCTGGC the “PBM E-score” value was -0.146.
With ATCTCCGC the “PBM E-score” value was 0.455.
For CGGATCCG, the “PBM E-score” value was 0.401.
With GGGTCCCA the “PBM E-score” value was -0.0688.
CCCCCCGA was tested, and the “PBM E-score” value was 0.253.
CGGCAGGA was tested, and the “PBM E-score” value was 0.175.
ACCCCCGT was tested, and the “PBM E-score” value was 0.126.
With AACAAAGT the “PBM E-score” value was 0.00728.
GTCATCAC was tested, and the “PBM E-score” value was -0.249.
AAACTACG was tested, and the “PBM E-score” value was 0.118.
For AAACTAGC, the “PBM E-score” value was -0.188.
In the case of AATCGCCG, the “PBM E-score” value is reported as 0.395.
For GGGGCCGA, the “PBM E-score” value was 0.233.
With CGGTCATA the “PBM E-score” value was 0.411.
In the case of GTTTCGAA, the “PBM E-score” value is reported as -0.219.
CGGAAGTA was tested, and the “PBM E-score” value was 0.38.
For ATCCGTTG, the “PBM E-score” value was 0.301.
For CCCGGCCA, the “PBM E-score” value was 0.291.
For GATTTTGC, the “PBM E-score” value was -0.0335.
AGTCCACG was tested, and the “PBM E-score” value was 0.0474.
With GGGGGTTA the “PBM E-score” value was -0.181.
With AGGCTCAT the “PBM E-score” value was -0.159.
With TCCGATAA the “PBM E-score” value was 0.45.
In the case of AACCGGAT, the “PBM E-score” value is reported as 0.286.
AGTTACCG was tested, and the “PBM E-score” value was 0.266.
CCCGGGAA was tested, and the “PBM E-score” value was 0.339.
With CCGGAGAG the “PBM E-score” value was 0.354.
For AGAGCAGA, the “PBM E-score” value was -0.17.
CTTTAACC was tested, and the “PBM E-score” value was -0.0789.
In the case of CCGCCCCG, the “PBM E-score” value is reported as 0.347.
CCGTCGGA was tested, and the “PBM E-score” value was 0.335.
For GGATTTAC, the “PBM E-score” value was 0.415.
For CCCCGGCG, the “PBM E-score” value was 0.309.
In the case of CCGCCGCC, the “PBM E-score” value is reported as 0.193.
In the case of GATCCGCA, the “PBM E-score” value is reported as 0.253.
With CCCGAAAC the “PBM E-score” value was 0.208.
In the case of CGGGCCGC, the “PBM E-score” value is reported as 0.263.
For AACCGGCA, the “PBM E-score” value was 0.158.
In the case of CAGCCGGC, the “PBM E-score” value is reported as 0.331.
With CGGAGTTA the “PBM E-score” value was 0.494.
For GCTCCGAA, the “PBM E-score” value was 0.367.
In the case of AGCTCGGC, the “PBM E-score” value is reported as 0.354.
CATATCGC was tested, and the “PBM E-score” value was 0.179.
CGCGGAGC was tested, and the “PBM E-score” value was 0.274.
For AGGGCCCG, the “PBM E-score” value was 0.106.
For CCGATAAC, the “PBM E-score” value was 0.447.
For ACGGCCCA, the “PBM E-score” value was 0.141.
For CCGGTACG, the “PBM E-score” value was 0.342.
For CGGTAATC, the “PBM E-score” value was 0.327.
For GGGTCATA, the “PBM E-score” value was -0.00686.
In the case of ATTACCGG, the “PBM E-score” value is reported as 0.434.
With ATATTTCA the “PBM E-score” value was -0.15.
In the case of ACATTTAA, the “PBM E-score” value is reported as -0.0555.
CTTCGGAA was tested, and the “PBM E-score” value was 0.403.
For GCGGACAA, the “PBM E-score” value was 0.304.
With GCTCGGCC the “PBM E-score” value was 0.375.
For AGTCCAAA, the “PBM E-score” value was -0.119.
With ATGTAGCG the “PBM E-score” value was -0.0634.
For GTCGGATA, the “PBM E-score” value was 0.339.
GCGGAGCA was tested, and the “PBM E-score” value was 0.211.
ACGGAGAA was tested, and the “PBM E-score” value was 0.27.
For ACCGGCCT, the “PBM E-score” value was 0.181.
AGGCGGTA was tested, and the “PBM E-score” value was -0.131.
With CGGTCGTA the “PBM E-score” value was 0.383.
TCTCAGCA was tested, and the “PBM E-score” value was -0.326.
For ATCGGAAT, the “PBM E-score” value was 0.363.
With AGCTCCCG the “PBM E-score” value was 0.0669.
AATTCGGC was tested, and the “PBM E-score” value was 0.131.
AAGGCCGG was tested, and the “PBM E-score” value was 0.408.
In the case of ATCCGTAC, the “PBM E-score” value is reported as 0.147.
With ACCTTGCC the “PBM E-score” value was -0.132.
CCGAAACA was tested, and the “PBM E-score” value was 0.288.
With CCCGATTA the “PBM E-score” value was 0.197.
With ATCCGTTC the “PBM E-score” value was 0.233.
With AACGCCGG the “PBM E-score” value was 0.397.
In the case of CCAGCGAA, the “PBM E-score” value is reported as -0.0597.
ATCTCCGG was tested, and the “PBM E-score” value was 0.483.
For GGGACGAC, the “PBM E-score” value was -0.117.
For AGGCCGGA, the “PBM E-score” value was 0.336.
GGTCCAAA was tested, and the “PBM E-score” value was 0.0135.
For CGCCCGAG, the “PBM E-score” value was 0.396.
GCCCAAGA was tested, and the “PBM E-score” value was -0.22.
In the case of CGCCGGAA, the “PBM E-score” value is reported as 0.357.
With CTCTCATC the “PBM E-score” value was -0.159.
CTCTCGAA was tested, and the “PBM E-score” value was -0.332.
CCCGTCTA was tested, and the “PBM E-score” value was -0.0612.
With CGGCTCTC the “PBM E-score” value was 0.0925.
In the case of CAATCCGC, the “PBM E-score” value is reported as 0.191.
In the case of CGGATATA, the “PBM E-score” value is reported as 0.482.
ATTTTGAC was tested, and the “PBM E-score” value was -0.0308.
For ACGCCGTA, the “PBM E-score” value was 0.0761.
GCCCCGTA was tested, and the “PBM E-score” value was 0.0466.
AGTCCGGG was tested, and the “PBM E-score” value was 0.393.
With GGCGGAGA the “PBM E-score” value was 0.36.
In the case of GCTCGGAC, the “PBM E-score” value is reported as 0.403.
AAACTGCC was tested, and the “PBM E-score” value was -0.0803.
For ACCGAACA, the “PBM E-score” value was 0.265.
For ACAATGAA, the “PBM E-score” value was -0.165.
CATCCCGG was tested, and the “PBM E-score” value was 0.312.
For ATCTGCGC, the “PBM E-score” value was 0.00257.
For GAGAATGC, the “PBM E-score” value was 0.0329.
In the case of AAACCCGT, the “PBM E-score” value is reported as 0.361.
With AAAGCCCT the “PBM E-score” value was -0.0264.
In the case of AACAAATC, the “PBM E-score” value is reported as -0.00416.
For CCGGGCCC, the “PBM E-score” value was 0.369.
For CAACAGCG, the “PBM E-score” value was -0.0733.
For AGGACAGC, the “PBM E-score” value was -0.0413.
With ACGGGGAG the “PBM E-score” value was -0.0069.
In the case of GCAAGGAC, the “PBM E-score” value is reported as -0.115.
In the case of ACGGACGG, the “PBM E-score” value is reported as 0.244.
In the case of CCCCATCG, the “PBM E-score” value is reported as 0.172.
For GATTTATA, the “PBM E-score” value was 0.146.
With AGTTTCCA the “PBM E-score” value was -0.133.
With CCCCACTC the “PBM E-score” value was -0.186.
In the case of CTCCGACA, the “PBM E-score” value is reported as 0.291.
ACGTCCTG was tested, and the “PBM E-score” value was -0.211.
CCGTTCCA was tested, and the “PBM E-score” value was 0.172.
TACGGTGA was tested, and the “PBM E-score” value was 0.0448.
CCGGAGTA was tested, and the “PBM E-score” value was 0.435.
ATCTGAGA was tested, and the “PBM E-score” value was -0.25.
With AGGGTCAC the “PBM E-score” value was -0.193.
ATCCGAAT was tested, and the “PBM E-score” value was 0.403.
With AAGGATGG the “PBM E-score” value was -0.188.
With CCGCCGCA the “PBM E-score” value was 0.135.
In the case of CTCTCGGA, the “PBM E-score” value is reported as 0.4.
In the case of GCGGGCGA, the “PBM E-score” value is reported as 0.296.
For AGCTCCGA, the “PBM E-score” value was 0.411.
ATCAACAC was tested, and the “PBM E-score” value was -0.154.
For GGCTCTAC, the “PBM E-score” value was 0.0591.
For CTTCGAGA, the “PBM E-score” value was -0.234.
For CCCCGCAA, the “PBM E-score” value was 0.258.
In the case of CAAACGGA, the “PBM E-score” value is reported as 0.324.
With GAAACCTC the “PBM E-score” value was -0.00121.
In the case of CCTCCGGC, the “PBM E-score” value is reported as 0.399.
In the case of CGATCTGC, the “PBM E-score” value is reported as 0.156.
With ACCGGCAA the “PBM E-score” value was 0.272.
With ATTCCGAA the “PBM E-score” value was 0.375.
With GCCTGAAC the “PBM E-score” value was -0.0686.
CTAACCCC was tested, and the “PBM E-score” value was 0.235.
With ACACCGGT the “PBM E-score” value was 0.359.
For ACCTCCGT, the “PBM E-score” value was 0.286.
With ATCGGTCC the “PBM E-score” value was 0.374.
In the case of AATCCCGC, the “PBM E-score” value is reported as 0.257.
With AAAACCCG the “PBM E-score” value was 0.4.
AATTTACC was tested, and the “PBM E-score” value was 0.0607.
In the case of CTACCGCA, the “PBM E-score” value is reported as 0.108.
ACGGATAA was tested, and the “PBM E-score” value was 0.282.
